This is an account of results in PubChem BioAssay.

Calls of active or inactive are those of the source.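 How the source made its calls: active means compounds whose cell count with miR-34 switched on is under 0.7 times the count with it off; inactive means the rest.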

One assay in a line: viability loss with induced miR-34 in A549 – imaging, A549 dox-inducible miR-34, nuclei and caspase counts, primary screen (AID 1347080). Further: test concentration not given here. The settings on record: A549 miR-34 inducible, Hoechst nuclei count, 48 h; stronger effect = lower value; cell number ratio, induced over uninduced.
For the compound `CCCCC/C=C\C/C=C\C/C=C\C/C=C\CCCC(=O)NCCc1c[nH]c2ccc(O)cc12`, the fold change is 1 (inactive).

For `CCCCC/C=C\C/C=C\C/C=C\C/C=C\CCCC(=O)Nc1ccc2c(C)cc(=O)oc2c1`, the fold change is 0.937 (inactive).

Turning to `CCCN(CCCN)N(O)N=O`, the fold change is 1.05 (inactive).

For `CCCCCCCCCC(=O)OC[C@H](COP(=O)([O-])OCC[N+](C)(C)C)OC(=O)CCCCCCCCC`, the fold change is 0.907 (inactive).

Regarding `C=C1[C@@H](O)[C@@H]2O[C@@]3(CCC2O[C@@H]1[C@@H](O)C[C@H](C)C1O[C@@]2(CCCCO2)CC[C@H]1C)CC[C@H](/C=C/[C@@H](C)[C@@H]1CC(C)=C[C@@]2(O[C@H](C[C@@](C)(O)C(=O)O)CC[C@H]2O)O1)O3` (some centres undefined), the fold change is 0.897 (inactive).

`CCCCC/C=C\C/C=C\C/C=C\C/C=C\CCCC(=O)Nc1ccc([N+](=O)[O-])cc1`: the fold change was 1.04 (inactive).

As for `CCCCC/C=C\C/C=C\C/C=C\C/C=C\CCCC(=O)NCC(O)CC(=O)O` (centres undefined), the fold change is 1.07 (inactive).

As for `CCCCC/C=C\C/C=C\C/C=C\C/C=C\CCCC(=O)NC1CC1`, the fold change was 1.01 (inactive).

Consider `CCCCCCCCCCCCCCCC(=O)OC[C@H](COP(=O)([O-])OCC[N+](C)(C)C)OC(=O)CCCC=O`, for which the fold change is 0.934 (inactive).

For the compound `CCCCC/C=C\C/C=C\C/C=C\C/C=C\CCCC(=O)NCCF`, the fold change is 1 (inactive).

`CN=C(NS(=O)(=O)c1ccc(Cl)cc1)N1CC(c2ccccc2)C(c2ccc(Cl)cc2)=N1` (centres undefined): the fold change is 0.741 (inactive).

Consider `C=C(C)[C@@H]1CCC(C)=C[C@H]1C1=C(O)C(=O)C(CCCCC)=CC1=O`, for which the fold change is 1.08 (inactive).

As to `COc1cc(CNC(=O)CCCCCCC(C)C)c(I)cc1O`, the fold change was 1.02 (inactive).

`CCCCC/C=C\C/C=C\C/C=C\C/C=C\CCCC(=O)N[C@@H](CO)C(=O)O`: the fold change is 1.06 (inactive).

Take `CCCCCCCC/C=C\CCCCCCCC(=O)OC[C@@H](COP(O)(O)=S)OC`: the fold change is 1.15 (inactive).

The same assay, now with this note: A549 miR-34 inducible, Hoechst nuclei count, 48 h; measured here: relative caspase fold change +Dox/-Dox.
On to `CCCCC/C=C\C/C=C\C/C=C\C/C=C\CCCC(=O)NCc1ccoc1`, for which the fold change was 1.68.

For the compound `CCCCCCCCCCCCCCCCSP(=O)([O-])OCC[N+](C)(C)C`, the fold change was 0.479.

Consider `CCCCCCCC/C=C\CCCCCCCC(=O)N[C@H](C)CO`, for which the fold change stood at 1.87.

For `CCCCCCC(=O)O[C@H]1CC[C@H]2[C@@H]3C=CC4=CC(=O)CC[C@]4(C)[C@H]3CC[C@]12C`, the fold change came out at 0.362.

As for `CCCCC/C=C\C/C=C\C/C=C\C/C=C\CCCC(=O)NCCCl`, the fold change was found to be 1.15.

Regarding `CC(C)[C@]1(O)[C@@H](OC(=O)c2ccc[nH]2)[C@@]2(O)[C@@]3(C)C[C@]4(O)O[C@@]5([C@H](O)[C@@H](C)CC[C@]35O)[C@@]2(O)C41C`, the fold change was 1.12.

Take `c1cc2ccc(N3CCNCC3)cc2cn1`: the fold change was 0.763.

Take `O=C(CCC/C=C\C[C@@H]1[C@@H](/C=C/[C@@H](O)COc2cccc(C(F)(F)F)c2)[C@H](O)C[C@@H]1O)NC(CO)CO`: the fold change stood at 0.862.

For `CCN1C[C@@]2(COC)C3[C@@H](OC)[C@H]4[C@H]1C3([C@@H]1C[C@@]3(O)[C@H](OC(=O)c5ccccc5)[C@@H]1[C@]4(OC(C)=O)[C@@H](O)[C@@H]3OC)[C@H](OC)C[C@H]2O`, the fold change worked out at 1.45.

With `CCCCC/C=C\C/C=C\C/C=C\C/C=C\CCCC(=O)NC[C@H](C)O`, the fold change stood at 1.04.

Turning to `C=C(C)[C@@H]1CCC(C)=C[C@H]1c1c(O)cc(O)cc1CCCCC`, the fold change was 1.35.

In the case of `COc1ccc(/C=C/C(=O)CC(=O)/C=C/c2ccc(OC)c(OC)c2)cc1OC`, the fold change stood at 0.752.

As for `CCCC[C@@H](C)[C@@H](OC(=O)C[C@@H](CC(=O)O)C(=O)O)[C@H](C[C@@H](C)C[C@H](O)CCCC[C@@H](O)C[C@H](O)[C@H](C)N)OC(=O)C[C@H](CC(=O)O)C(=O)O`, the fold change was 1.82.

Turning to `c1cc2cc(N3CCNCC3)ccc2cn1`, the fold change is 0.665.

In the case of `O=C(NCCN1CCC2(CC1)C(=O)NCN2c1ccccc1)c1ccc2ccccc2c1`, the fold change came out at 1.81.

Take `c1cc(N2CCNCC2)c2cc[nH]c2c1`: the fold change came out at 1.51.

On to `CCCCC/C=C\C/C=C\C/C=C\C/C=C\CCCC(=O)NCCS(=O)(=O)O`, for which the fold change came to 1.07.

`COc1ccc2cc(C(C#N)OC(=O)OCC3OC3c3ccccc3)ccc2c1` (centres undefined): the fold change was 0.565.

Take `CN1C(=O)[C@]23CC4=CC=C[C@H](O)[C@H]4N2C(=O)[C@@]1(CO)SS3`: the fold change stood at 1.24.

On to `CC1OC(=O)C(C(C)C)NC(=O)C(C(C)C)OC(=O)C(C(C)C)NC(=O)C(C)OC(=O)C(C(C)C)NC(=O)C(C(C)C)OC(=O)C(C(C)C)NC(=O)C(C)OC(=O)C(C(C)C)NC(=O)C(C(C)C)OC(=O)C(C(C)C)NC1=O` (centres undefined), for which the fold change was determined as 1.28.

With `c1cc(N2CCNCC2)c2cnccc2c1`, the fold change turned out to be 0.639.

On to `CCCCC/C=C\C/C=C\C/C=C\C/C=C\CCCC(=O)NCCc1c[nH]c2ccc(O)cc12`, for which the fold change turned out to be 0.653.

In the case of `CCCCC/C=C\C/C=C\C/C=C\C/C=C\CCCC(=O)Nc1ccc2c(C)cc(=O)oc2c1`, the fold change came to 0.94.

Consider `CCCN(CCCN)N(O)N=O`, for which the fold change turned out to be 0.825.

For the compound `CCCCCCCCCC(=O)OC[C@H](COP(=O)([O-])OCC[N+](C)(C)C)OC(=O)CCCCCCCCC`, the fold change came out at 0.797.

Consider `CCCCCCC(=O)O[C@H]1CC[C@H]2[C@@H]3CC(=O)C4=CC(=O)CC[C@]4(C)[C@H]3CC[C@]12C`, for which the fold change is 0.574.

Turning to `C=C1[C@@H](O)[C@@H]2O[C@@]3(CCC2O[C@@H]1[C@@H](O)C[C@H](C)C1O[C@@]2(CCCCO2)CC[C@H]1C)CC[C@H](/C=C/[C@@H](C)[C@@H]1CC(C)=C[C@@]2(O[C@H](C[C@@](C)(O)C(=O)O)CC[C@H]2O)O1)O3` (some centres undefined), the fold change came to 0.814.

With `CCCCC/C=C\C/C=C\C/C=C\C/C=C\CCCC(=O)Nc1ccc([N+](=O)[O-])cc1`, the fold change worked out at 1.21.

On to `CCCCC/C=C\C/C=C\C/C=C\C/C=C\CCCC(=O)NCC(O)CC(=O)O` (centres undefined), for which the fold change was 1.27.

As to `CCCCC/C=C\C/C=C\C/C=C\C/C=C\CCCC(=O)NC1CC1`, the fold change worked out at 0.962.

Consider `CCCCCCCCCCCCCCCC(=O)OC[C@H](COP(=O)([O-])OCC[N+](C)(C)C)OC(=O)CCCC=O`, for which the fold change amounted to 2.44.

As to `CCCCC/C=C\C/C=C\C/C=C\C/C=C\CCCC(=O)NCCF`, the fold change was found to be 1.18.

In the case of `C[C@]12CCC3c4ccc(OC(=O)N(CCCl)CCCl)cc4CCC3C1CC[C@@H]2O` (some centres undefined), the fold change came to 0.867.

On to `CN=C(NS(=O)(=O)c1ccc(Cl)cc1)N1CC(c2ccccc2)C(c2ccc(Cl)cc2)=N1` (centres undefined), for which the fold change was determined as 0.564.

With `C=C(C)[C@@H]1CCC(C)=C[C@H]1C1=C(O)C(=O)C(CCCCC)=CC1=O`, the fold change amounted to 0.935.

With `COc1cc(CNC(=O)CCCCCCC(C)C)c(I)cc1O`, the fold change was found to be 0.817.

`CCCCC/C=C\C/C=C\C/C=C\C/C=C\CCCC(=O)N[C@@H](CO)C(=O)O`: the fold change was determined as 1.04.

In the case of `O[C@H]1[C@H]2[C@H](O)CCCN2C[C@H]1O`, the fold change came to 1.17.

For the compound `CCCCCCCC/C=C\CCCCCCCC(=O)OC[C@@H](COP(O)(O)=S)OC`, the fold change is 0.718.
